KLF5 inhibitor – KLF5 expression inhibitors, primary screen, DLD-1 cells, luminescence; AID 1700, 2009; 0.23% of 290,000 active; DLD-1 KLF5 promoter-luciferase reporter; inhibition, % at 5 µM;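 active = inhibition above a per-plate limit of that plate's mean compound inhibition plus 3 SD, cut at about 60% in these data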;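 also: higher means less KLF5 promoter-driven luciferase light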
Wee1 degr inh – Wee1 degradation inhibitors, primary screen, cell-based, HeLa, Wee1K328M-luciferase, luminescence; Wee1-like protein kinase (Homo sapiens), P30291; HeLa Luc-Wee1K328M stability; 100% = proteasome inhibitor MG132 effect; reporter increase, % at 5 µM; 1.2% of 220,000 active;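 active = activation above the mean of all tested compounds plus 3 SD, set per screening run, cut at about 8.8% in these data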;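 also: cells exposed to compound for 20 h before luminescence read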
Target sequence (P30291 whole entry K328M): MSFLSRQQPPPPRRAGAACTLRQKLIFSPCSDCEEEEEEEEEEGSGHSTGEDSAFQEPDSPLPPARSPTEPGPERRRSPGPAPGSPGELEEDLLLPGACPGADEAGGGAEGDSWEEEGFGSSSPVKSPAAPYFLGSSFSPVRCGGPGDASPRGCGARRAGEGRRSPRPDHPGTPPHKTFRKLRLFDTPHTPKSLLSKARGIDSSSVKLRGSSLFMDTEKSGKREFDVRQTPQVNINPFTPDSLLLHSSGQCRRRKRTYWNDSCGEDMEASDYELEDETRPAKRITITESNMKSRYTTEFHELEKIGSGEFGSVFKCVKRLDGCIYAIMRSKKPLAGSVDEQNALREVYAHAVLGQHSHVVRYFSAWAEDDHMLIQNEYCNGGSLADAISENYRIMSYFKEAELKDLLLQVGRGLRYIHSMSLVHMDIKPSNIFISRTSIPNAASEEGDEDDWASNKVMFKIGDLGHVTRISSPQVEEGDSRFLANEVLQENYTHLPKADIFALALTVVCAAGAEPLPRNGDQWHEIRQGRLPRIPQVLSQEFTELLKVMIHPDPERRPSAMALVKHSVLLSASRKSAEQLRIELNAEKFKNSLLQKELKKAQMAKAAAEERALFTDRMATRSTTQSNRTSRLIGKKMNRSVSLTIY
aSyn UTR inh – MLPCN primary screen, SNCA 5' untranslated region; alpha-synuclein 5'UTR reporter, inhibitor activity; inhibition, % (tested at 7.5 µM); 0.82% of 300,000 active; AID 1813, 2009; in the data active = inhibition above about 60%; inconclusive = no clear call, values can overlap the other calls;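 also: H4 neuroglioblastoma cells stably carrying SNCA 5'UTR luciferase fusion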
Platelet DG rel – inhibitors of platelet dense granule secretion, primary screen, cell-based, MLPCN, human platelets; AID 1663, 2009; inhibition, %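 (compounds screened at 7.5 µM in platelet-rich plasma)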; human platelet-rich plasma, SFLLRN dense granule ATP release, luminescence; 0.22% of 300,000 active;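 active = mean replicate score, as percent of positive control, at or above 50; inconclusive = mean below 50 but at least one replicate at or above 50; inactive = mean and every replicate below 50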
HIF activator – HIF pathway transcriptional activators, primary screen, cell-based, U2OS HRE-luciferase, luminescence; U2OS HRE-luciferase reporter; normalized: DMSO 0%, desferrioxamine 100%; activation, % at 7.5 µM (by protocol); 0.32% of 300,000 active; AID 1910, 2009;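 active = mean activation of at least 10% of the iron chelator positive control signal, with at least half of replicates also reaching 10%; inconclusive = mean and replicate majority disagree about reaching 10%; inactive = mean and most replicates under 10%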
Of the large screens only hits and unclear results are named; the others gave an inactive call. Sampled rows, rich in hits. Any-hit rate of the full collection: about 2.1%.

Clc1ccc(CN2CCN(c3ncccn3)CC2)cc1	none (no result: Wee1 degr inh)
CCCCNC(=S)N/N=C/C1=CCC2CC1C2(C)C (centres undefined)	Wee1 degr inh 8.9
CCNC(=S)NNC(=O)c1cc(-c2cccc(OC)c2)nc2ccccc12	none
C1CCC(c2nn3c(-c4n[nH]c5c4CCC5)nnc3s2)CC1	aSyn UTR inh inconclusive
COc1ccccc1N(CC(=O)N/N=C/c1ccc(C(=O)O)cc1)S(=O)(=O)c1ccc(C)cc1	Wee1 degr inh 9.0
NNC(=O)CNC(=O)CNS(=O)(=O)c1ccccc1	none
CC(=O)Nc1ccc(Nc2nc(C)c([N+](=O)[O-])c(Nc3ccc(NC(C)=O)cc3)n2)cc1	HIF activator 469
CC1(C)COC(c2cccc(C3=NC(C)(C)CO3)n2)=N1	none
CC(C)(C)c1cc[n+](C2=C([O-])c3ccccc3C(=O)/C2=N\S(=O)(=O)c2ccccc2)cc1	aSyn UTR inh 84
COc1cc2cc[n+](Cc3ccc([N+](=O)[O-])cc3)cc2cc1OC	none (no result: Wee1 degr inh)
Cc1ccc(COc2ccc(C)nc2[N+](=O)[O-])cc1	Wee1 degr inh 8.8
CCN(CCCNC(=O)CCc1nc(-c2ccc(OC)cc2)no1)c1cccc(C)c1	HIF activator 143
CCn1c(=O)n(CC)c2cc(N3CCCC3)c(NC(=O)c3cccc(Cl)c3)cc21	none (no result: Wee1 degr inh)
O=C(Oc1ccc(Cl)cc1)c1ccc(COC(=O)c2cnccn2)cc1	Platelet DG rel 63
Nc1cc(S(=O)(=O)Nc2ccc(Br)cc2)ccc1Cl	Wee1 degr inh 9.4
O=S(=O)(CCSc1nc2ccccc2s1)c1nc2ccccc2s1	HIF activator 13
COc1ccc(C2C3=C(CC(C)(C)CC3=O)Nc3cc4c(cc32)OCO4)cc1 (centres undefined)	none
Cc1ccccc1C(=O)OCCN(C)Cc1ccccc1	none
O=c1[nH]c(=S)[nH]cc1Oc1ccc(Cl)cc1Cl	Wee1 degr inh 9.0
Nc1nc(NCCOCCO)nc(NC2CCCCC2)c1[N+](=O)[O-]	aSyn UTR inh 68 (no result: Wee1 degr inh)
CC(C)=CC1C(C(=O)NCCc2ccccc2)C1(C)C (centres undefined)	none (no result: KLF5 inhibitor, Wee1 degr inh)
Cc1nc(NC(=O)c2cc3ccccc3o2)sc1C	none (no result: Wee1 degr inh)
CC(=O)Nc1c([N+](=O)[O-])cc(C)c(Cl)c1[N+](=O)[O-]	HIF activator 13
CC(=O)C(C)n1c(CN(C)Cc2ccccc2)nc2c1c(=O)n(C)c(=O)n2C (centres undefined)	none (no result: Wee1 degr inh)
O=C(Nc1cccnc1Cl)C1=NN(c2ccccc2)C(=O)CC1	none (no result: Wee1 degr inh)
O=C(Nc1ccc([N+](=O)[O-])cc1)C(=O)Nc1cccc(C(=O)O)c1	KLF5 inhibitor 81, aSyn UTR inh 102, Platelet DG rel 83
CC1(C)N([O-])C(c2ccccc2)=C[N+](=O)C1(C)C	Wee1 degr inh 9.3
Cc1ccc(N2CC(=O)N(NC(=O)Nc3ccc(Cl)c(Cl)c3)CC2=O)cc1	none
CCN(CC)CCn1c(NC(=O)c2ccc(C)cc2)nc2ccccc21	none (no result: Wee1 degr inh)
CCOc1ccc(OCc2ccc(C(=O)NCc3cccnc3)o2)cc1	Platelet DG rel 70
O=C(O)c1cc([N+](=O)[O-])ccc1NCc1ccccc1	none
COc1ccc(NC(=O)C(=O)NNC(=O)c2ccc(Cl)cc2Cl)cc1	HIF activator 512 (no result: Wee1 degr inh)
CCCNc1nc(-c2ccccc2)c(C(=O)OCC)cc1C#N	aSyn UTR inh 94
COCCN(CC(=O)NC1CCCCC1)C(=O)/C=C/C(=O)c1ccc(OC)cc1O	aSyn UTR inh 78.8
CCOC(=O)c1c(S(=O)(=O)NCc2ccc(C)o2)c(C)n(C)c1C	HIF activator 70 (no result: Wee1 degr inh)
COc1cccc(OCc2cc(C(=O)N(Cc3ccccc3)CC3CC3)no2)c1	none (no result: Wee1 degr inh)
COc1ccc(Cc2nnc(N/N=C/c3ccc(Br)cc3)[nH]c2=O)cc1OC	none
COc1cc2ccccc2cc1C(=O)OCC(=O)N(CC(C)C)c1c(N)n(Cc2ccccc2)c(=O)[nH]c1=O	none (no result: KLF5 inhibitor, Wee1 degr inh)
Cc1ccccc1NC(=O)c1cc[n+]([O-])cc1	none (no result: Wee1 degr inh)
O=C(C1=C[C@H](c2coc3ccccc3c2=O)C[C@H](OCc2ccc(CO)cc2)O1)N1CCN(Cc2ccc3c(c2)OCO3)CC1	none
O=C(Nc1nc2cc3c(cc2s1)OCO3)c1ccco1	aSyn UTR inh 80 (no result: HIF activator)
Cn1cccc1C(=O)NC(=O)COC(=O)c1cc(S(=O)(=O)N2CCCCC2)ccc1Cl	HIF activator 46
O=C(Nc1ccc(Cl)cc1)NN1CC(=O)N(c2cccc(C(F)(F)F)c2)CC1=O	HIF activator 29
O=C(CSc1ccc(F)cc1)Nc1ccc2c(c1)C(=O)NC2=O	none (no result: Wee1 degr inh)
COc1ccc(C(=S)Nc2ccc(N(C)C)cc2)cc1	none
CCN(CC(=O)NCc1ccccc1Cl)CC(=O)Nc1c(F)cccc1F	Wee1 degr inh 9.5
COc1ccc2[nH]c(=O)c(CN(Cc3cccs3)S(=O)(=O)c3cccc4nsnc34)cc2c1	aSyn UTR inh 75.9
COc1cccc(/C=C2\SC(=O)N(CC(=O)NC3C=CS(=O)(=O)C3)C2=O)c1 (centres undefined)	none (no result: Wee1 degr inh)
COc1ccc(Nc2nc3ccc(OC)cc3s2)cc1	none
CC1CN(S(=O)(=O)c2cccc(C(=O)Nc3ccc(S(=O)(=O)NC4=NCCCCC4)cc3)c2)CC(C)O1 (centres undefined)	none (no result: KLF5 inhibitor, Wee1 degr inh)
C=C[C@@]1(C)CC(=O)[C@]2(O)[C@@]3(C)[C@@H](O)CCC(C)(C)[C@@H]3[C@H](OC(C)=O)[C@H](O)[C@@]2(C)O1	aSyn UTR inh 66, Platelet DG rel inconclusive (no result: KLF5 inhibitor, Wee1 degr inh)
CC1CC(C)(C)Nc2ccc(OC(=O)c3ccco3)cc21 (centres undefined)	aSyn UTR inh 70.3
NNC(=O)c1cccc(COc2ccc3c(c2)CCC3)c1	aSyn UTR inh 71
CC(C)C(=O)Nc1nc2cc3c(cc2s1)OCCO3	none
COc1ccc(C(=O)N=c2nc3ccccn3s2)cc1	Platelet DG rel 50.4
O=C(Nc1ccc(Oc2ccc(NC(=O)Nc3ccc([N+](=O)[O-])cc3)cc2)cc1)Nc1ccc([N+](=O)[O-])cc1	aSyn UTR inh 91
O=C1/C(=N\S(=O)(=O)c2cccs2)C([n+]2cccc(Cc3ccccc3)c2)=C([O-])c2ccccc21	aSyn UTR inh 85
CCOc1ccc2nc(NC(=O)c3ccoc3C)sc2c1	Platelet DG rel 69
CC1CCN(c2ncnc3c2cnn3-c2ccccc2)CC1	Wee1 degr inh 11
O=C1[C@@H]2[C@@H]3C[C@@H]([C@H]4ON=C(c5ccc(Cl)cc5)[C@@H]34)[C@@H]2C(=O)N1C1CCCCC1	none
Cc1ccc(S(=O)(=O)N2CCN(CCC#N)CC2)cc1	none
CC(C)n1c(CN(C)Cc2ccccc2)nc2c1c(=O)n(C)c(=O)n2C	aSyn UTR inh 64 (no result: Wee1 degr inh)
COC(=O)c1c(NC(=O)c2nc3ccccc3s2)sc2c1CC(C)(C)NC2(C)C	aSyn UTR inh 104
CC(=O)Nc1ccc(NC(=O)CSc2ccc(-c3ccc(-n4ccnc4)cc3)nn2)cc1	none (no result: KLF5 inhibitor, Wee1 degr inh)
Fc1cccc(CSc2nc3ncccc3[nH]2)c1	none

Screens (PubChem BioAssay)
